From PubChem BioAssay
“And” between values parts separate entries of the source, which are not always exact repeats. Identical values can stand only once. The source made the active and inactive calls.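 The calls were made as follows, unless noted: active = thallium flux through the channel raised or lowered by more than 3 SD from vehicle-only wells, actives on both sides; inactive = the rest.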

Experiments:
[1] = compounds altering viability of human ES cells (AID 493140; call rule not given here;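 also: cells exposed to compounds for four days before counting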); details: human embryonic stem cell survival screen; stronger effect = higher value
[2] = signal quenchers or enhancers, Cy5 substrate/SSB – biochemical, NIH Clinical Collection, E. coli SSB, artefact control for HCV NS3 helicase inhibitor project (AID 743268; call rule not given here); details: Cy5-oligo bound E. coli SSB, fluorescence interference
[3] = system: Hepatitis C virus NS3 helicase; assay: blockers of NS3h binding to DNA – biochemical, fluorescence polarization, NIH Clinical Collection, primary screen (AID 743270; call rule not given here); details: NS3 helicase binding to Cy5-dT15 DNA, stronger effect = higher value, concentration not given here
[4] = biological target: Single-stranded DNA-binding protein (Escherichia coli (strain K12)) (UniProt P0AGE0); assay: SSB-ssDNA binding inhibitors – biochemical, fluorescence polarization, NIH Clinical Collection, counter-screen for HCV NS3 helicase inhibitor project (AID 743271; in the data active = inhibition above about 28%); details: E. coli SSB-DNA binding, stronger effect = higher value, concentration not given here
[5] = compounds distorting NS3 helicase fluorescence signal – biochemical, NIH Clinical Collection, artefact control for HCV NS3 helicase inhibitor project (AID 743272; call rule not given here;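 also: HCV NS3 helicase with a Cy5 labelled single stranded DNA probe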); details: fluorescence interference counterscreen, HCV NS3 helicase assay; stronger effect = lower value
[6] = biological target: 6-phosphogluconate dehydrogenase, decarboxylating (Homo sapiens) (UniProt P52209); assay: inhibition of human phosphogluconate dehydrogenase – biochemical, recombinant enzyme, NADPH absorbance, primary screen (AID 1159550;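 active = at least 20% inhibition of 6-phosphogluconate dehydrogenase activity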); details: recombinant 6PGD, NADPH absorbance 341 nm; at 10 µM; stronger effect = higher value
6-phosphogluconate dehydrogenase, decarboxylating (Homo sapiens), sequence (P52209 whole entry, looked up): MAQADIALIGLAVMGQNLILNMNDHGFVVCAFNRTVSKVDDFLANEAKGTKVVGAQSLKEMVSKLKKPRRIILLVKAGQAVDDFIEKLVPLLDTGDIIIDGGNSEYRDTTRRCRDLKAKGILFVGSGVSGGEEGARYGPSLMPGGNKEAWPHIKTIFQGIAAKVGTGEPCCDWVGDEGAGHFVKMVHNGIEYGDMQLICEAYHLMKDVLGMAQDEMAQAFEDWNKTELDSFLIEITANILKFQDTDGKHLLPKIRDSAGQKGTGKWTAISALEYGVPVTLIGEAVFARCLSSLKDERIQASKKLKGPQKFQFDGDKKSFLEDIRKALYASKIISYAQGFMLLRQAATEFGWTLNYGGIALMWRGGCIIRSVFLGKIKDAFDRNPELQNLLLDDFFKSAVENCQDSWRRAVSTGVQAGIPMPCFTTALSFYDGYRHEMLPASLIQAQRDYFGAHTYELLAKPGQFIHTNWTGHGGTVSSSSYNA

[7] = EMT-state selective cytotoxicity in co-culture – imaging, PC-3E GFP, TEM4-18 mCherry, primary screen (AID 1345086;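 active = compounds killing one labelled cell type while sparing the other, by normalised counts and ratio limits, not self-fluorescent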;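 as to all read-outs here: cells exposed to compound for 72 h before imaging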;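 as to red/green cell ratio (normalised): normalised mesenchymal count divided by normalised epithelial count so high means epithelial killing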); details: PC-3E GFP / TEM4-18 mCherry co-culture, imaging cell counts, at 1 µM; for red/green cell ratio (normalised): actives lie on both sides, counts scaled to control wells, 1 = unselective
[8] = MELAS cybrid and Rieske KO viability enhancers – cell-based, MELAS cybrids, Rieske KO mouse fibroblasts, CellTiter-Glo, primary screen (AID 1508586;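 active = mean z-score across replicates of 1.96 or higher in either the MELAS or the Rieske mutant cell line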;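 also: z relative to plate mean and SD of compound and empty wells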); details: low glucose
[9] = biological target: NAD(+) hydrolase SARM1 (Homo sapiens) (UniProt Q6SZW1); assay: blocking NAD cleavage by SARM1 SAM-TIR – cell lysate, NAD-Glo luminescence (AID 1508614;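 active = compound whose remaining NAD level is above about 45 nM, limit read from the data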;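 also: higher remaining NAD means stronger inhibition of SARM1 NADase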); details: SAM-TIR HEK293T lysate NADase, at 1 µM, stronger effect = higher value
NAD(+) hydrolase SARM1 (Homo sapiens), sequence (Q6SZW1 whole entry, looked up, the tested form may be a part): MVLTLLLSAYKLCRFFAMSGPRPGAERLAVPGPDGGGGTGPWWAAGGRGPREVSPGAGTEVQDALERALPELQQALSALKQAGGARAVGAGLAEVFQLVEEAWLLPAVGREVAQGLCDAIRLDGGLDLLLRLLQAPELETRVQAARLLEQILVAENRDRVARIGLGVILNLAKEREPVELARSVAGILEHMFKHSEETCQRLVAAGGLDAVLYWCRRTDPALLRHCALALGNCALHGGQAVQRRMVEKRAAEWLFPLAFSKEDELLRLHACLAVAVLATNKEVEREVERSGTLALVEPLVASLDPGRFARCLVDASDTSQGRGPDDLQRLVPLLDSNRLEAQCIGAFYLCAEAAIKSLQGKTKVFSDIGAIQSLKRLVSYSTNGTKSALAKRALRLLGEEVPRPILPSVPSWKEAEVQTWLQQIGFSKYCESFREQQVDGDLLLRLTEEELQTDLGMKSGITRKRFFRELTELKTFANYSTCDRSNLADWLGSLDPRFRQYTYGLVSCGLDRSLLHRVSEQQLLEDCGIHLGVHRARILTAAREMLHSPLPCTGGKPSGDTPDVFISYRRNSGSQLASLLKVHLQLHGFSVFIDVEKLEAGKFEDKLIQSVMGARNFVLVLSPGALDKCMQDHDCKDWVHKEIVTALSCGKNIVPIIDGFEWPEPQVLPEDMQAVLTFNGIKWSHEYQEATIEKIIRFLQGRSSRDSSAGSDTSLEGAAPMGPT

[10] = biological target: Mitogen-activated protein kinase 7 (Homo sapiens) (UniProt Q13164); assay: Gal4-ERK5 driven luciferase induction – cell-based, HTS, primary screen (AID 1508626;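 active = luciferase signal above three times the same-plate solvent-only control wells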;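 also: luciferase driven by Gal4-ERK5 fusion binding five Gal4 sites before minimal TATA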); details: HeLa Gal4-ERK5 transactivation, 18 h, at 5 µM, stronger effect = higher value
Mitogen-activated protein kinase 7 (Homo sapiens), sequence (Q13164 whole entry, looked up, the tested form may be a part): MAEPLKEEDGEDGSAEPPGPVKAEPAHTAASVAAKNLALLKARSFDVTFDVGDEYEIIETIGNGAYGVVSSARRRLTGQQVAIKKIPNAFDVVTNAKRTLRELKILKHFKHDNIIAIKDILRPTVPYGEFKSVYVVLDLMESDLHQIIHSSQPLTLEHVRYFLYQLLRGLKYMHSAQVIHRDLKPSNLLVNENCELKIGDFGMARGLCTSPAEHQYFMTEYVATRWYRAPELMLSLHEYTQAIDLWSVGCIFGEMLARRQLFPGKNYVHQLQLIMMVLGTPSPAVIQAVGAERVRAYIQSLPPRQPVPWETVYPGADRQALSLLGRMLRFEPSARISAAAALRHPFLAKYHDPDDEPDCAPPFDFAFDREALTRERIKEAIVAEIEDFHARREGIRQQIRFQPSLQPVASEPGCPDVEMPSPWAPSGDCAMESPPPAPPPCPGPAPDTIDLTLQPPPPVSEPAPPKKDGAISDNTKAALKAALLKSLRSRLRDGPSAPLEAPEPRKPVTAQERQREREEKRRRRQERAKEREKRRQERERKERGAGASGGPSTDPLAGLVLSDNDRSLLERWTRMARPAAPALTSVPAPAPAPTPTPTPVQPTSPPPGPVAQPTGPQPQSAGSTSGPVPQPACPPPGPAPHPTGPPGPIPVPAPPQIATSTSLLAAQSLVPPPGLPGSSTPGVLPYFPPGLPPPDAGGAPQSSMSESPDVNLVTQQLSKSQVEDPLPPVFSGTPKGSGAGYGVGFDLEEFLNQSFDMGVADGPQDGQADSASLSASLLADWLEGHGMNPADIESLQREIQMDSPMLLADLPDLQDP

[11] = galactose survival enhancers in mitochondrial complex I cybrids – cell-based, galactose medium, ATP luminescence, primary screen (AID 1645843;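 active = z-score of at least 1.8 in each of two replicates, scored against plate mean and spread of sample wells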;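 also: positive z means more ATP and so rescue of galactose-driven cybrid death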); details: complex I mutant cybrid cells, 72 h, stronger effect = higher value
F380Y = assay: BK channel mutant inhibitors and activators – cell-based, U2OS BacMam, thallium flux, beta subunits, selectivity assay, profiling panel (AID 1259406); details: U2OS BacMam BK variants, at 30 µM;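 also: initial slope of Thallos dye fluorescence rise after thallium is added; log ratio against the mean of 0.3% DMSO vehicle wells on the same plate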
F380Y/beta2Delta = assay: as above; details: U2OS BacMam BK variants, at 30 µM
[12] = biological target: Calcium-activated potassium channel subunit alpha-1 (Homo sapiens) + Leucine-rich repeat-containing protein 26 (Homo sapiens) (UniProt Q12791+Q2I0M4); assay: as above; details: U2OS BacMam BK variants, F380Y/Slo1WT/gamma1, at 30 µM
Calcium-activated potassium channel subunit alpha-1 (Homo sapiens) + Leucine-rich repeat-containing protein 26 (Homo sapiens), sequence (Q2I0M4 whole entry, looked up, one chain of several): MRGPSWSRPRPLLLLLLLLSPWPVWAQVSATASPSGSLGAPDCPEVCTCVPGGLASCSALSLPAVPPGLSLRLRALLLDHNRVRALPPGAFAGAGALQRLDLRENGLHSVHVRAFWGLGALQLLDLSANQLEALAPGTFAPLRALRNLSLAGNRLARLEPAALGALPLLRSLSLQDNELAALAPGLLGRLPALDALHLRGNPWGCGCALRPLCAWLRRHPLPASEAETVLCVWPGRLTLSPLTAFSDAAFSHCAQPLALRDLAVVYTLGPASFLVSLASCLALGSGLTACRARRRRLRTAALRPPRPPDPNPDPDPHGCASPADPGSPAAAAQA

R275C = assay: as above; details: U2OS BacMam BK variants, at 30 µM
R275C/beta1 = assay: as above; details: U2OS BacMam BK variants, at 30 µM
R275C/beta2Delta = assay: as above; details: U2OS BacMam BK variants, at 30 µM
[13] = viability loss with induced miR-34 in A549 – imaging, A549 dox-inducible miR-34, nuclei and caspase counts, primary screen (AID 1347080;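 active = compounds whose cell count with miR-34 switched on is under 0.7 times the count with it off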); details: A549 miR-34 inducible, Hoechst nuclei count, 48 h
[14] = P. berghei load reduction in hepatocytes – cell-based, HepG2, luciferase luminescence, HepG2 viability, primary screen (AID 624349; in the data active = parasite load remaining mostly below about 12%, no sharp cut-off; inactive = mostly above about 10%;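 also: 100% = mean of DMSO negative control wells on the same plate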); details: P. berghei liver stage in HepG2, luciferase luminescence, concentration not given here; parasite load remaining: stronger effect = lower value; viability: measured here: HepG2 viability without parasites
[15] = measured here: epithelial PC-3E GFP cell survival
[16] = measured here: mesenchymal TEM4-18 mCherry cell survival
[17] = MELAS cybrid survival, CellTiter-Glo 48 h, stronger effect = higher value
[18] = Rieske KO mouse fibroblast survival, CellTiter-Glo 72 h
[19] = stronger effect = lower value, cell number ratio, induced over uninduced
[20] = measured here: relative caspase fold change +Dox/-Dox
[21] = measured here: total cells with miR-34 induction, stronger effect = lower value
[22] = measured here: total cells without miR-34 induction

Structure (SMILES): CC(=O)N=c1sc(S(N)(=O)=O)nn1C
- survival [1]: 5.08 (inactive)
- fluorescence ratio [2]: 1.01 (inactive)
- inhibition [3]: -0.45% (inactive)
- inhibition [4]: -3.53% (inactive)
- fluorescence ratio [5]: 1.03 (inactive)
- inhibition [6]: 18.8% (inactive)
- red/green cell ratio (normalised) [7]: 1.22 (inactive)
- normalised cell number [7, 15]: 0.92
- normalised cell number [7, 16]: 1.12
- z-score [8, 17]: -0.23 (inactive) and 0.0575 (inactive)
- z-score [8, 18]: -0.175 and -0.724
- remaining NAD [9]: 10 nM (inactive)
- luciferase signal [10]: 80 AU (inactive)
- z-score [11]: 0.7 (inactive)
- log fold change Tl+ flux (F380Y): 0.00591 (inactive)
- log fold change Tl+ flux (F380Y/beta2Delta): 0.00714 (inactive)
- log fold change Tl+ flux [12]: -0.0355 (inactive)
- log fold change Tl+ flux (R275C): 0.00598 (inactive)
- log fold change Tl+ flux (R275C/beta1): -0.028 (inactive)
- log fold change Tl+ flux (R275C/beta2Delta): -0.0276 (inactive)

Structure (SMILES): C#C[C@]1(O)CC[C@H]2[C@@H]3CCC4=CC(=O)CC[C@@H]4[C@H]3CC[C@@]21C
- survival [1]: 14.7 (inactive)
- fluorescence ratio [2]: 0.96 (inactive)
- inhibition [3]: 1.36% (inactive)
- inhibition [4]: 3.34% (inactive)
- fluorescence ratio [5]: 0.96 (inactive)
- inhibition [6]: -1.74% (inactive)
- fold change [13, 19]: 0.992 (inactive) and 0.97 (inactive) and 0.797 (inactive)
- fold change [13, 20]: 3.48 and 0.712 and 1.56
- cell count [13, 21]: 9410 and 9190 and 8090
- cell count [13, 22]: 9490 and 9470 and 10100
- z-score [8, 17]: 0.108 (inactive) and 0.243 (inactive)
- z-score [8, 18]: 0.0145 and -0.237
- remaining NAD [9]: 10 nM (inactive)
- luciferase signal [10]: 48 AU (inactive)
- z-score [11]: -0.71 (inactive) and 0.54 (inactive)
- log fold change Tl+ flux (F380Y): 0.0234 (inactive)
- log fold change Tl+ flux (F380Y/beta2Delta): 0.0279 (inactive)
- log fold change Tl+ flux [12]: 0.0181 (inactive)
- log fold change Tl+ flux (R275C): 0.0301 (inactive)
- log fold change Tl+ flux (R275C/beta1): 0.0324 (inactive)
- log fold change Tl+ flux (R275C/beta2Delta): 0.062 (inactive)

Structure (SMILES): CC(C)[N+]1(C)C2CCC1CC(OC(=O)C(CO)c1ccccc1)C2 (stereo not given)
- survival [1]: 16.6 (inactive)
- parasite load remaining [14]: 58.8% (inactive) and 74.5% (inactive)
- viability [14]: 98.1% and 77.4%
- fluorescence ratio [2]: 1.07 (inactive)
- inhibition [3]: -3.18% (inactive)
- inhibition [4]: -3.53% (inactive)
- fluorescence ratio [5]: 1.02 (inactive)
- inhibition [6]: 11.9% (inactive)
- fold change [13, 19]: 0.921 (inactive) and 0.934 (inactive) and 0.97 (inactive)
- fold change [13, 20]: 0.608 and 0.704 and 0.785
- cell count [13, 21]: 10300 and 7770 and 8120
- cell count [13, 22]: 11100 and 8310 and 8370
- z-score [8, 17]: 0.162 (inactive)
- z-score [8, 18]: -0.136
- z-score [11]: 0.14 (inactive) and 0.88 (inactive)
- log fold change Tl+ flux (F380Y): 0.00902 (inactive)
- log fold change Tl+ flux (F380Y/beta2Delta): -0.00601 (inactive)
- log fold change Tl+ flux [12]: 0.0518 (inactive)
- log fold change Tl+ flux (R275C): 0.0409 (inactive)
- log fold change Tl+ flux (R275C/beta1): -0.0331 (inactive)
- log fold change Tl+ flux (R275C/beta2Delta): 0.000928 (inactive)

Structure (SMILES): C[C@H](CCC(=O)O)[C@H]1CC[C@H]2[C@@H]3[C@@H](O)C[C@@H]4C[C@H](O)CC[C@]4(C)[C@H]3CC[C@]12C
- survival [1]: 4.92 (inactive)
- parasite load remaining [14]: 52.5% (inactive) and 128% (inactive)
- viability [14]: 109% and 101%
- fluorescence ratio [2]: 0.99 (inactive)
- inhibition [3]: -1.36% (inactive)
- inhibition [4]: 1.81% (inactive)
- fluorescence ratio [5]: 0.97 (inactive)
- inhibition [6]: -17.2% (inactive)
- fold change [13, 19]: 1 (inactive) and 0.854 (inactive)
- fold change [13, 20]: 1.43 and 1.31
- cell count [13, 21]: 10300 and 8440
- cell count [13, 22]: 10300 and 9880
- z-score [8, 17]: -0.323 (inactive)
- z-score [8, 18]: -0.919
- remaining NAD [9]: 10 nM (inactive)
- luciferase signal [10]: 36 AU (inactive)
- z-score [11]: -0.425 (inactive)
- log fold change Tl+ flux (F380Y): 0.0594 (inactive)
- log fold change Tl+ flux (F380Y/beta2Delta): 0.0428 (inactive)
- log fold change Tl+ flux [12]: 0.00339 (inactive)
- log fold change Tl+ flux (R275C): 0.0817 (inactive)
- log fold change Tl+ flux (R275C/beta1): 0.198 (active)
- log fold change Tl+ flux (R275C/beta2Delta): 0.142 (active)

Structure (SMILES): CN1CCN(CC/C=C2/c3ccccc3Sc3ccc(S(=O)(=O)N(C)C)cc32)CC1
- inhibition [6]: 2.11% (inactive)
- remaining NAD [9]: 10 nM (inactive)
- luciferase signal [10]: 108 AU (inactive)

Structure (SMILES): CN=C(N)NCCC[C@H](N)C(=O)O
- parasite load remaining [14]: 97.7% (inactive)
- viability [14]: 72.8%
- fluorescence ratio [2]: 0.99 (inactive)
- inhibition [3]: -3.56% (inactive)
- inhibition [4]: -2.41% (inactive)
- fluorescence ratio [5]: 0.93 (inactive)
- inhibition [6]: 3.01% (inactive) and 12.6% (inactive)
- red/green cell ratio (normalised) [7]: 1.23 (inactive)
- normalised cell number [7, 15]: 0.78
- normalised cell number [7, 16]: 0.95
- fold change [13, 19]: 0.994 (inactive) and 0.867 (inactive)
- fold change [13, 20]: 0.824 and 0.665
- cell count [13, 21]: 9540 and 7760
- cell count [13, 22]: 9600 and 8960
- z-score [11]: 0.22 (inactive)

Structure (SMILES): CC(=O)OCC(=O)[C@@]1(O)CC[C@H]2[C@@H]3C[C@H](C)C4=CC(=O)C=C[C@]4(C)[C@H]3[C@@H](O)C[C@@]21C
- parasite load remaining [14]: 68.8% (inactive)
- viability [14]: 94.7%
- fluorescence ratio [2]: 0.98 (inactive)
- inhibition [3]: -2.27% (inactive)
- inhibition [4]: 0.29% (inactive)
- fluorescence ratio [5]: 0.99 (inactive)
- inhibition [6]: 6.5% (inactive)
- fold change [13, 19]: 0.982 (inactive)
- fold change [13, 20]: 1.01
- cell count [13, 21]: 8310
- cell count [13, 22]: 8460
- luciferase signal [10]: 112 AU (inactive)
- z-score [11]: -0.46 (inactive)
- log fold change Tl+ flux (F380Y): 0.0243 (inactive)
- log fold change Tl+ flux (F380Y/beta2Delta): 0.0726 (inactive)
- log fold change Tl+ flux [12]: 0.0089 (inactive)
- log fold change Tl+ flux (R275C): 0.0193 (inactive)
- log fold change Tl+ flux (R275C/beta1): 0.0544 (inactive)
- log fold change Tl+ flux (R275C/beta2Delta): 0.0284 (inactive)

Structure (SMILES): Cc1ccc(N(CC2=NCCN2)c2cccc(O)c2)cc1
- survival [1]: 15.2 (inactive)
- inhibition [6]: -2.41% (inactive)
- red/green cell ratio (normalised) [7]: 1 (inactive)
- normalised cell number [7, 15]: 0.96
- normalised cell number [7, 16]: 0.97
- z-score [8, 17]: 0.136 (inactive) and 0.319 (inactive) and 0.784 (inactive)
- z-score [8, 18]: -0.0354 and 0.524 and 0.332
- remaining NAD [9]: 10 nM (inactive)
- luciferase signal [10]: 116 AU (inactive)
- z-score [11]: -0.355 (inactive) and 0.035 (inactive)

Structure (SMILES): OC[C@H]1O[C@@H](Oc2cc(O)cc(/C=C/c3ccc(O)cc3)c2)[C@H](O)[C@@H](O)[C@@H]1O
- parasite load remaining [14]: 100% (inactive)
- viability [14]: 78.3%
- fluorescence ratio [2]: 1 (inactive)
- inhibition [3]: 3.56% (inactive)
- inhibition [4]: 10.7% (inactive)
- fluorescence ratio [5]: 0.98 (inactive)
- inhibition [6]: 15% (inactive)
- log fold change Tl+ flux (F380Y): 0.0295 (inactive)
- log fold change Tl+ flux (F380Y/beta2Delta): -0.0576 (inactive)
- log fold change Tl+ flux [12]: -0.0684 (inactive)
- log fold change Tl+ flux (R275C): -0.101 (inactive)
- log fold change Tl+ flux (R275C/beta1): -0.0629 (inactive)
- log fold change Tl+ flux (R275C/beta2Delta): -0.0169 (inactive)
